# Potency and affinity values are given separately. Calls of active or inactive are those of the source.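 Rule for the calls: active = compounds lowering ATP signal whose fitted half-maximal concentration is at most twice the top tested dose; inconclusive = flat fit with 30 to 70% loss, or bad fit; inactive = the rest.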
# Assay: cytotoxicity in MITF-independent A375 cells – cell-based, CellTiter-Glo luminescence, dry powder, set 4, counter-screen for MITF inhibitor project, dose response (AID 624364)
# Conditions: CellTiter-Glo ATP luminescence, 24 h; series mostly up to 35 µM
row,SMILES,outcome
1,COc1ccc(C2=C(NC(=O)c3ccc(OC)cc3-c3cccc(OC)c3)C(=O)c3ccccc3C2=O)cc1,inactive
2,C=CCNC1=C(NCCCN2CCOCC2)C(=O)c2ccccc2C1=O,inactive
3,O=C(NC1=C(N2CCN(c3ccccc3)CC2)C(=O)c2ccccc2C1=O)c1ccccc1,inactive
4,C=CCNC1=C(NCC=C)C(=O)c2ccccc2C1=O,inactive
5,CN1CCN(C2=C(NS(=O)(=O)c3cccs3)C(=O)c3ccccc3C2=O)CC1,inactive

# Source: PubChem BioAssay AID624364 (Broad Institute, 2012)
